# A selection: hits, their analogues and other compounds. The true share with any hit is near 1.8%.
# HDAC3 inh: HDAC3 deacetylase inhibitors, primary screen, biochemical, fluorescence, cell-free homogeneous | recombinant HDAC3, fluorogenic peptide/trypsin coupled | inhibition, % at 8.3 µM | 320,000 compounds, 0.15% hits | AID 2718, 2010 | Histone deacetylase 3 (Homo sapiens), O15379; in the data active means inhibition above about 26%, passing the limit was not always enough
# Cardio protect: cardioprotection against H2O2-induced cell death, primary screen, uHTS, H9c2 cells, ATPLite luminescence; 360,000 compounds, 0.63% hits; AID 588492, 2011; H9c2 cardiomyocytes, H2O2 injury protection, 2 h; protection from H2O2 cell death, % at 20 µM;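 active means compounds giving at least 50% protection of heart cells from peroxide-induced death in the single-dose screen, raw or plate-pattern-corrected value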;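 further: 0% = DMSO wells with peroxide and 100% = DMSO wells without peroxide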
# Neddyl block: inhibitors of cullin neddylation, primary screen, biochemical, TR-FRET, uHTS, NAE and Ubc12. NEDD8-conjugating enzyme Ubc12 (Homo sapiens) + NEDD8-activating enzyme E1 regulatory …. inhibition, % at 25 µM. 360,000 compounds, 0.58% hits. AID 651699, 2012; in the data active means inhibition above about 36%
# Target sequence (P61081 whole entry, looked up): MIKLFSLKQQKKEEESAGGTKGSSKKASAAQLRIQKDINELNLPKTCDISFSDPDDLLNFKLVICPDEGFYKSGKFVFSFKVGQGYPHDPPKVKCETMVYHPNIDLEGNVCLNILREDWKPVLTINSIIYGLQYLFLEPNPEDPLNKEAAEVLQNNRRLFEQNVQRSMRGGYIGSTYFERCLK
# Target sequence (Q13564 whole entry, looked up): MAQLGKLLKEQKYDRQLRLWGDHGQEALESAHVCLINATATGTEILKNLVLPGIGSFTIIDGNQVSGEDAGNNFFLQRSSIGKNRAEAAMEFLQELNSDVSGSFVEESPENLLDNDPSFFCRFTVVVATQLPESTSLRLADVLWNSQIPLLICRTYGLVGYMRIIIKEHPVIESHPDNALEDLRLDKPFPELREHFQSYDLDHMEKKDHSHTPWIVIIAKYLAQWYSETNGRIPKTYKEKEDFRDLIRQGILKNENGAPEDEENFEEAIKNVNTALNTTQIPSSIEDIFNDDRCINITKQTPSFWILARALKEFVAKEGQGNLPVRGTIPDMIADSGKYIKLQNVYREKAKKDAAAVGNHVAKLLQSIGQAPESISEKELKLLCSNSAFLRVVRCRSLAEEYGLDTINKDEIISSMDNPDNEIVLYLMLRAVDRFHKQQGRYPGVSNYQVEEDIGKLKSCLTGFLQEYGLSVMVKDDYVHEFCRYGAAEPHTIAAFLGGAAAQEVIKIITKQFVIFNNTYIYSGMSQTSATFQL
# GRK2 aptamer HTS: compounds blocking aptamer binding on GRK2 – biochemical, human GRK2, bead flow cytometry, HTS, primary screen; Beta-adrenergic receptor kinase 1 (Homo sapiens), P25098; AID 488847, 2010; 330,000 compounds, 0.59% hits; inhibition of aptamer binding, % at 10 µM; FAM-aptamer displacement from GRK2;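 active means inhibition of aptamer binding above 40%, roughly 3 SD of noise, on plates passing a quality check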;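 further: median bead fluorescence of bound FAM aptamer so fluorescent compounds give negative values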
# Neddyl conf: blockade of NEDD8 conjugation to cullin – biochemical, TR-FRET, single concentration, confirmation. shares compounds with Neddyl block. TR-FRET cullin neddylation biochemical assay. calls only at 25 µM. 1,800 compounds, 13% hits; in the data active means inhibition above about 40%;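 further: neddylation substrate is the cullin 1 ring ligase complex with SKP2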
# Numbers without * were called inactive; i = inactive; ? = inconclusive; nt = no result shown; + = active, no number.
SMILES,HDAC3 inh,Cardio protect,Neddyl block,GRK2 aptamer HTS,Neddyl conf
CC(C)(C)OC(=O)C[C@H]1C/C=C\C[C@@H](CC(=O)N[C@@H](CO)Cc2ccccc2)C(=O)NC[C@@H](c2ccccc2)OC1=O,-30,18,0,0,nt
CCCn1c(=O)n(CC(=O)NCC2CCCO2)c(=O)c2c3c(sc21)COC(C)(C)C3 (stereo unspecified),-8,4,2,0,nt
COCCn1nnnc1C(C(C)C)N(Cc1cccnc1)Cc1cc2cc(OC)ccc2[nH]c1=O (stereo unspecified),7,61*,40*,3,i
COc1cccc(/C=C/C(=O)OCC(=O)NCC2CCCCC2)c1OC,-5,-4,30*,0,i
C=CCN(CC=C)Cc1c(C)[nH]c2ccc(C(=O)OCC)cc2c1=O,-9,1,44*,6,i
COc1cc(NC(=O)CSc2nc3ccccc3n2-c2ccccc2)c(C)cc1[N+](=O)[O-],-2,-7,43*,1,i
COCC1CCCCN1Cc1cn(-c2ccccc2)nc1-c1ccc2c(c1)OCO2 (stereo unspecified),-14,-1,45*,0,i
O=C(COC(=O)c1ccc(N2CCCC2=O)cc1)c1ccccc1,-3,4,-22,2,nt
CCOc1ccc(NC(=S)N2CCN(c3ccc(N4CCOCC4)nn3)CC2)cc1,-7,-3,42*,0,i
C(=C\c1ccccc1)/CN1CCN(C(c2nnnn2-c2ccc3c(c2)OCCO3)C2CC2)CC1 (stereo unspecified),nt,3,-7,nt,nt
Cc1ccc2nc(SCC(=O)NCc3ccc4c(c3)OCO4)nc(=O)n2c1,5,8,7,0,nt
COc1ccc(Cn2ccnc2SCC(=O)Nc2nnc(C)s2)cc1,-3,1,2,1,nt
COc1cc(/C=C/C(=O)NCc2cccnc2)cc(OC)c1OC,6,12,47*,0,i
COc1ccccc1Nc1ccc2c(O)cc(S(=O)(=O)O)cc2c1,nt,1,46*,nt,nt
CC(=O)NC(c1ccc(F)c(F)c1)c1nc(-c2ccncc2)cs1 (stereo unspecified),nt,-22,-51,nt,nt
O=C(Nc1nc(-c2ccccn2)cs1)c1ccccc1-n1cnnn1,-6,63*,-7,2,nt
c1ccc(-c2cc3ncccc3cn2)cc1,2,-4,4,0,nt
CCOc1ccc(S(=O)(=O)Nc2ccccc2C(=O)NCc2ccco2)cc1,9,-30,45*,0,i
COc1cc(NC(=O)c2ccc(NC3=NC4CS(=O)(=O)CC4S3)cc2)cc(OC)c1OC (stereo unspecified),-2,7,-2,1,nt
Nc1nc(Br)c2c(F)cccc2c1-c1ccc(F)cc1,-2,7,40*,0,i
CCOc1ccc(C2CC(=O)c3c([nH]c(C(=O)OC)c3C)C2)cc1OC (stereo unspecified),4,8,-3,2,nt
O=C(Nc1nc(-c2ccccn2)cs1)c1ccc2c(c1)OCCO2,2,-15,-57,3,nt
COc1ccccc1OCC(O)Cn1nc(C)cc1C (stereo unspecified),?,5,5,2,nt
CN1CCN(/N=C/c2ccc(-c3ccccc3)cc2)CC1,2,-4,-12,0,nt
CCS(=O)(=O)Nc1ccc(C2=NN(S(=O)(=O)CC)C(c3cccs3)C2)cc1 (stereo unspecified),?,-4,44*,0,i
SMILES,HDAC3 inh,Cardio protect,Neddyl block,GRK2 aptamer HTS,Neddyl conf
CCOc1ccc(CCNC(=O)COC(=O)c2cccc(N(C)C)c2)cc1OCC,-7,-4,40*,2,i
Cc1ccc(CN2CC(C(=O)NCC(=O)Nc3c(C)cccc3C)CC2=O)cc1 (stereo unspecified),4,0,10,3,nt
Cc1cc(C)c2cc3c(N)c(C(=O)N4CCc5ccccc5C4)sc3nc2c1,4,49*,-102,3,nt
COc1ccc2oc(C(=O)CCC(=O)O)c(N)c2c1,-3,-10,48*,0,i
CCOc1ccc(/C=N/NC(=O)Cc2csc(Nc3cccc(C(F)(F)F)c3)n2)c(OCC)c1,36*,2,0,1,nt
NC(=O)c1cc2ccc(O)cc2oc1=Nc1ccccc1,nt,-15,54*,nt,i
O=C(O)c1ccc(/C=N/NC(=O)c2ccc(CN3c4cccc5cccc(c45)S3(=O)=O)cc2)cc1,3,-3,51*,1,+
O=c1c2ccccc2[nH]c2ccccc12,-110,-6,nt,4,nt
Cc1c(OCc2nn[nH]n2)ccc2c3c(c(=O)oc12)CCC(C)C3 (stereo unspecified),-15,4,47*,2,i
CCOC(=O)C1=C(C)NC(C)=C(C(=O)OCC)C1C(=O)OCC(=O)N(C)Cc1ccccc1,0,-1,40*,0,i
COc1ccccc1/C(C)=N/NC(=S)NCc1ccccc1,1,-8,12,0,nt
COc1cccc(C(c2c(NC(=O)c3ccccc3)sc(C)c2C)N2CCN(C)CC2)c1 (stereo unspecified),-1,2,41*,0,i
CC(=O)c1sc(NC(=O)CCN2C(=O)c3ccccc3C2=O)nc1C,-8,25,-54,2,nt
O=C(NCCCN1CCOCC1)c1ccc2c(=O)n(-c3ccc(F)c(Cl)c3)c(=S)[nH]c2c1,2,-1,-14,1,nt
CC(=O)Nc1ccc(NC(=O)Nc2ccc3c(c2)N(C)C(=O)CS3)cc1,-1,1,4,0,nt
COc1ccc(C#Cc2ccc(C3=CC(=O)CC(C)(C)C3=O)cc2)cc1,nt,-17,i,nt,nt
COC(=O)c1sccc1NC(=O)/C=C/c1ccc(Cl)cc1Cl,8,-4,41*,0,i
COCc1cc(C)nc2sc(C(=O)N3CCN(c4ccccc4)CC3)c(N)c12,1,9,41*,1,i
Cn1c(=O)c2c(nc(SCCN3CCOCC3)n2Cc2ccc(Cl)cc2)n(C)c1=O,nt,64*,-3,nt,nt
Cc1nnc(NC(=O)CSc2nccn2Cc2ccc(F)cc2)s1,-2,4,9,42*,nt
COc1cccc(/C=C/C(=O)OCC(=O)N2CCN(S(=O)(=O)c3ccc(Cl)cc3)CC2)c1,-5,-2,41*,0,i
O=C(CSC1=NS(=O)(=O)c2cc(F)ccc2N1)Nc1cccc(F)c1,0,0,-1,5,nt
CCc1ccc(NC(=O)C2CCCN2c2nn3c(=O)cc(C)nc3s2)cc1 (stereo unspecified),0,-4,8,0,nt
CC1(NC(=O)c2ccccc2)CCN(CCCc2ccccc2)C1=O (stereo unspecified),-10,-3,2,2,nt
COc1ccc(C)cc1S(=O)(=O)N1CCCC(C(=O)N2CCN(c3ccccc3)CC2)C1 (stereo unspecified),-3,0,1,0,nt
O=C(CSc1nc2cc(Cl)ccc2s1)NCC1CCCO1 (stereo unspecified),-11,-1,4,0,nt

# Screening results from PubChem.
